Screens (PubChem BioAssay)
Hits are enriched below; roughly 4% of the tested compounds scored in any of these assays.
Mdm2 MdmX PPI – inhibitors of human Mdm2-MdmX association, primary screen, cell-based, luminescence, split luciferase, SaOS-2, uHTS; Protein Mdm4 (Homo sapiens) + E3 ubiquitin-protein ligase Mdm2 (Homo sapiens), …; SaOS-2 split-luciferase Mdm2/MdmX complementation; inhibition, % at 8 µM; 330,000 compounds, 3% hits; AID 485346, 2010;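 active means inhibition of at least 50% at 8 µM in the primary screen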
Target sequence (O15151 whole entry, looked up): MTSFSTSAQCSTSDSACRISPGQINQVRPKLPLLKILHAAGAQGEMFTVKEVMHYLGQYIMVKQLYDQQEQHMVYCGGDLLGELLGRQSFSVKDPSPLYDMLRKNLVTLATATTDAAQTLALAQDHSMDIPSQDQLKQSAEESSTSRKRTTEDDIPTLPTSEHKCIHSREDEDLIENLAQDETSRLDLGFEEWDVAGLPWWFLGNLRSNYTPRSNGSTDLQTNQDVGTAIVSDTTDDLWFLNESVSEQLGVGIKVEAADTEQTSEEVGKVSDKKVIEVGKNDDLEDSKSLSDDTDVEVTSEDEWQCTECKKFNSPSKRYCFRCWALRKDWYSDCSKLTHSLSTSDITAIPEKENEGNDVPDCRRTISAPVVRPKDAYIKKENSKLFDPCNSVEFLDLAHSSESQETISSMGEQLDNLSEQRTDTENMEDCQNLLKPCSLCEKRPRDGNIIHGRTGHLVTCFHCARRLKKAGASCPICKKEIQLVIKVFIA
Target sequence (Q00987 whole entry, looked up): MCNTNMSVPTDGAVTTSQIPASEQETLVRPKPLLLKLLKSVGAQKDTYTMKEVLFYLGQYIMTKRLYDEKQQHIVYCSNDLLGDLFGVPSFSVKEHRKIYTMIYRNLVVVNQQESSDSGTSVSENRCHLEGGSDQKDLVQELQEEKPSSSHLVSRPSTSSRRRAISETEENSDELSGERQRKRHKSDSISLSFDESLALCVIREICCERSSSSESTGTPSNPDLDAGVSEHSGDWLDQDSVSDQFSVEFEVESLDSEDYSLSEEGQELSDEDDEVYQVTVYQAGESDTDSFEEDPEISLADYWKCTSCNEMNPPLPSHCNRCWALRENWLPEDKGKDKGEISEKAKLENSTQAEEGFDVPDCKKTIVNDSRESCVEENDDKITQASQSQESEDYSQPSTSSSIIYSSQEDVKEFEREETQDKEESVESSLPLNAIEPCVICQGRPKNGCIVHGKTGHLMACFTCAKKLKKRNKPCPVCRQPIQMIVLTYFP
Shn3 inh set2 – reduction of Shn3 3'UTR firefly luciferase signal, primary screen, Schnurri-3 inhibitor project, cell-based, Clone20 osteoblasts, set 2 | Clone20 osteoblast Shn3 3'UTR firefly luciferase, 24 h | inhibition, % at 12.5 µM | 360,000 compounds, 0.52% hits | AID 588674, 2011;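 active means mean inhibition of at least 75% with every replicate also reaching 75%; inconclusive means mean inhibition at least 75% but some replicate below; inactive means mean inhibition below 75%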
Beta cell apopt – inhibitors of cytokine-induced beta cell apoptosis, primary screen, luminescence | INS-1E cytokine-induced death, ATP luminescence, 48 h; percent of positive-control rescue, neutral wells zero | protection from apoptosis, % (test concentration not listed) | 300,000 compounds, 0.8% hits | AID 435005, 2010;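 active means Every replicate reaches about 75%, or at least half do and their mean reaches it too, limit read from the data; inconclusive means At least half of replicates reach the limit but their mean does not; inactive means Under half of replicates reach the limit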;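 further: higher means more ATP so stronger rescue from cytokine killing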
Gli-Sufu antag – Gli-Sufu pathway antagonists, primary screen, luciferase luminescence, Sufu-KO-LIGHT cells, uHTS. Sufu-KO-LIGHT fibroblasts, Gli luciferase reporter luminescence. 340,000 compounds, 0.74% hits. inhibition, % at 5 µM. AID 588413, 2011;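 active means inhibition above about 55%, limit read from the data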
CSC inhib – cancer stem cell viability inhibitors, primary screen, luminescence. cancer stem cell-like cells viability. inhibition, % at 7.5 µM. 300,000 compounds, 1.1% hits. AID 2717, 2010; in the data active means inhibition above about 75%; inconclusive means no clear call, values can overlap the other calls; tested in HMLE shEcad cells
PAX8 inh HTS – inhibitors of PAX8-driven TPO luciferase reporter, primary screen, RMG-I cells, single concentration | SteadyGlo, 24 h | inhibition, % at 12.6 µM | 360,000 compounds, 1.2% hits;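 active means mean replicate inhibition at least 60% with every replicate also reaching 60%; inconclusive means only one of the two criteria is met; inactive means mean below 60% and not all replicates reaching 60%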;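 further: luciferase light reporting Pax8 driven TPO promoter activity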
Gli antag conf – Gli-SUFU pathway antagonists, confirmation, single concentration, luciferase luminescence, Sufu-KO-LIGHT cells; shares compounds with Gli-Sufu antag; Gli luciferase reporter; inhibition, % at 5 µM; 2,500 compounds, 40% hits;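 active means mean inhibition at 5 µM reaching about 45%, limit read from the data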
Gli cytotox – cytotoxicity in Sufu-KO-LIGHT cells, confirmation, cytotoxicity control for Gli-SUFU antagonist project, cell-based, ATP luminescence, single concentration; 2,500 compounds, 32% hits; AID 651994, 2013; shares compounds with Gli-Sufu antag; cytotoxicity, % at 5 µM;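 active means mean cytotoxicity at 5 µM above about 25%, limit read from the data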;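 further: cells exposed to compound overnight for roughly 16 to 18 hours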
Wnt3a counter – Wnt3a reporter signal inhibition, confirmation, counter-screen for Gli-SUFU antagonist project, Wnt-LIGHT cells, luminescence, single concentration; 2,500 compounds, 20% hits; Wnt3a-driven luciferase reporter; shares compounds with Gli-Sufu antag; inhibition, % at 6.25 µM;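 active means mean inhibition above about 25%, limit read from the data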
Of the large screens only hits and unclear results are named; the others gave an inactive call (follow-up assays come after a bar, where shown).

CC(=O)Nc1cn(-c2ccccc2)nc1-c1ccccc1	none
Clc1ccc(-c2c[n+](Cc3cccc(Cl)c3)c3n2CCC3)cc1	PAX8 inh HTS inconclusive | Gli antag conf 51 | Gli cytotox 29 | Wnt3a counter inactive
CCOc1ccc(-c2[nH]ncc2-c2ccc(Cl)cc2)c(O)c1	none
COc1ccc(N2CCN(C(=O)NCc3ccc(OC)c(Cl)c3)CC2)cc1	Gli-Sufu antag 56 | Gli antag conf inactive | Gli cytotox inactive | Wnt3a counter inactive
COc1ccc(N2CCN(C(=O)NCc3ccc(OC)c(OC)c3)CC2)cc1	none
CCOc1ccccc1N1CCN(C(=O)CNC(=O)c2ccc(OC)c(OC)c2)CC1	Gli-Sufu antag 71 | Gli antag conf inactive | Gli cytotox inactive | Wnt3a counter inactive
O=C(Nc1ccc(O)c(-c2nc3ccccc3s2)c1)c1cccs1	none
O=C(NCCCN1CCOCC1)c1ccc(CSc2ccc(Cl)cc2)cc1	Gli-Sufu antag 57, CSC inhib 76 | Gli antag conf inactive | Gli cytotox inactive | Wnt3a counter inactive
CC(=O)c1ccc(NS(=O)(=O)c2ccc(C)cc2)cc1	none (no result: PAX8 inh HTS) | Gli antag conf inactive | Gli cytotox inactive | Wnt3a counter inactive
CC(=O)N1[C@@H]2c3ccc(C4=CCCCC4)c(=O)n3C[C@H]1[C@H](CO)[C@H]2C(=O)NCc1cc(F)cc(F)c1	none (no result: Mdm2 MdmX PPI, Shn3 inh set2, Beta cell apopt, Gli-Sufu antag, CSC inhib)
CN(C)CC#Cc1cccc(-c2nc(C(=O)N3CCN(C)CC3)cc3c2[C@@H](CCO)N(S(=O)C(C)(C)C)C3)c1 (stereo partly drawn)	none (no result: Mdm2 MdmX PPI, Shn3 inh set2, Beta cell apopt, Gli-Sufu antag, CSC inhib)
c1ccc(SCCCCN2CCOCC2)cc1	none | Gli antag conf inactive | Gli cytotox 27 | Wnt3a counter inactive
Cc1ccc(NC(=S)Nc2ccc(S(=O)(=O)N3CCOCC3)cc2)cc1S(=O)(=O)N1CCOCC1	none | Gli antag conf inactive | Gli cytotox inactive | Wnt3a counter inactive
Cc1ccc(OCCOC(=O)c2cc(S(=O)(=O)N3CCCCC3)ccc2N2CCOCC2)cc1	Gli-Sufu antag 55 (no result: CSC inhib) | Gli antag conf 65 | Gli cytotox 28 | Wnt3a counter inactive
O=C(c1cc2sccc2n1Cc1ccc(F)cc1)N1CCN(c2nc3ccccc3s2)CC1	Beta cell apopt 100, Gli-Sufu antag 64 | Gli antag conf 70 | Gli cytotox 27 | Wnt3a counter inactive
CC(=O)Nc1ccc(NC(=O)Nc2ccccc2C)cc1	Gli-Sufu antag 76 | Gli antag conf inactive | Gli cytotox inactive | Wnt3a counter inactive
COC(=O)[C@@]12CCCCN1[C@H](c1ccc(-c3ccccc3)cc1)[C@@H]1C(=O)N(C)C(=O)[C@@H]12	Gli-Sufu antag 83 | Gli antag conf inactive | Gli cytotox inactive | Wnt3a counter 25
COc1ccc(-c2csc(NC(=O)c3ccc(S(=O)(=O)N4CCc5ccccc5C4)cc3)n2)cc1	none (no result: CSC inhib)
CN(C)c1ccc(NC(=O)CN2CCC(NC(=O)C3CCCCC3)CC2)cc1	none
COc1cccc(S(=O)(=O)N[C@@H]2C=C[C@@H](CC(=O)NCc3ccccc3)O[C@@H]2CO)c1	none (no result: Mdm2 MdmX PPI, Shn3 inh set2, Beta cell apopt, Gli-Sufu antag, CSC inhib)
CC(C)c1cn(CC[C@@H]2CC[C@H](NC(=O)C3CCOCC3)[C@@H](CO)O2)nn1	none (no result: Mdm2 MdmX PPI, Shn3 inh set2, Beta cell apopt, Gli-Sufu antag, CSC inhib)
COC(=O)c1ccc(Oc2cc(C)nc(-n3nc(C)cc3C)n2)cc1	none (no result: Mdm2 MdmX PPI, PAX8 inh HTS) | Gli antag conf 64 | Gli cytotox 60 | Wnt3a counter inactive
Cc1cn([C@@H](CCCCNC(=O)OC(C)(C)C)C(=O)NCCCCCCCCCCC(=O)N2CCN(C(=O)OC(C)(C)C)CC2)nn1	Shn3 inh set2 90, Gli-Sufu antag 60 (no result: PAX8 inh HTS) | Gli antag conf 59 | Gli cytotox 36 | Wnt3a counter inactive
Cc1cc(NC2CCCCC2)nc(NCc2ccccc2)n1	Beta cell apopt 104, Gli-Sufu antag 80 | Gli antag conf 58 | Gli cytotox 34 | Wnt3a counter inactive
O=C(N[C@@H]1C/C=C\C[C@@H](CC(=O)N(CCO)Cc2ccccc2)C(=O)N[C@@H](c2ccccc2)COC1=O)OCC1c2ccccc2-c2ccccc21	Gli-Sufu antag 56 (no result: CSC inhib) | Gli antag conf 56 | Gli cytotox inactive | Wnt3a counter inactive
CCOC(=O)C1=C(C)NC(C)=C(C(=O)OCC)C1c1ccc(C)o1	Gli-Sufu antag 59 | Gli antag conf inactive | Gli cytotox 27 | Wnt3a counter inactive
Clc1ccc(C[n+]2cc(-c3ccccc3)n3c2CCCCC3)c(Cl)c1	Shn3 inh set2 inconclusive, Gli-Sufu antag 86, PAX8 inh HTS 81 | Gli antag conf 87 | Gli cytotox 44 | Wnt3a counter inactive
CCCN1[C@@H]2c3ccc(-c4ccc(OC)cc4)c(=O)n3C[C@@H]2[C@@H](CO)[C@@H]1C(=O)N(C)C	none (no result: Mdm2 MdmX PPI, Shn3 inh set2, Beta cell apopt, Gli-Sufu antag, CSC inhib)
CCN1C(=NCCCOC(C)C)N[C@@H](CCc2ccccc2)[C@H](C(=O)NCCCOC(C)C)[C@H]1C	Gli-Sufu antag 56 | Gli antag conf 57 | Gli cytotox 30 | Wnt3a counter inactive
CN(Cc1ccccc1)C(=O)c1cccc(NC(=O)Cc2cccc([N+](=O)[O-])c2)c1	none
CCn1cc(CN(C)S(=O)(=O)c2ccc3ccccc3c2)c(C)n1	Shn3 inh set2 90 | Gli antag conf 50 | Gli cytotox inactive | Wnt3a counter 28
CCc1c(C)nc2ncnn2c1N1CCN(S(=O)(=O)c2ccc(OC)cc2)CC1	Gli-Sufu antag 60 | Gli antag conf 47 | Gli cytotox 26 | Wnt3a counter inactive
O=C1C(=O)N(CCCn2ccnc2)C(c2cccc(Br)c2)/C1=C(\O)c1ccc2c(c1)OCCO2 (stereo not drawn)	none | Gli antag conf inactive | Gli cytotox inactive | Wnt3a counter inactive
Cn1c(C2CCCN2C(=O)OC(C)(C)C)n[nH]c1=S (stereo not drawn)	none | Gli antag conf inactive | Gli cytotox inactive | Wnt3a counter inactive
CCOc1ccc(NS(=O)(=O)c2ccc3c(c2)N(C(C)=O)CCS3)cc1	none | Gli antag conf inactive | Gli cytotox inactive | Wnt3a counter inactive
OC1(C#Cc2c(-c3ccsc3)sc3ccccc23)CCCCC1	none (no result: Mdm2 MdmX PPI, Shn3 inh set2, Beta cell apopt, Gli-Sufu antag, CSC inhib)
CCCNC(=O)N1[C@@H]2CNC[C@H]1C2c1ccc(-c2ccc(C)cc2)cc1 (stereo partly drawn)	none (no result: Mdm2 MdmX PPI, Shn3 inh set2, Beta cell apopt, Gli-Sufu antag, CSC inhib)
CCN(CC)S(=O)(=O)c1cccc(NC(=O)CC2CCCC2)c1	Gli-Sufu antag 57 | Gli antag conf inactive | Gli cytotox inactive | Wnt3a counter inactive
O=C(NNC(=O)c1cccc(Cl)c1)NNC(=O)c1cccc(Cl)c1	none | Gli antag conf inactive | Gli cytotox inactive | Wnt3a counter inactive
O=C(CCCCCn1c(=S)[nH]c2ccc(N3CCOCC3)cc2c1=O)NCc1ccc(Cl)cc1	Gli-Sufu antag 83 | Gli antag conf inactive | Gli cytotox inactive | Wnt3a counter inactive
